# Activity calls are given as the source filed them. Rule for the calls: active = hit-call score of the fitted dose curve at least 0.9, where 1 is the maximum; inactive = score below 0.9.
# Experiment: ATG_TCF_b_cat_CIS: Attagene CIS-FACTORIAL HepG2 Assay for human T-Cell-Factor with beta-catenin (TCF/b-cat) (AID 2282965)
# Conditions: HepG2 TCF/beta-catenin cis-reporter transcription, actives raise or lower the signal
# In short: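 In this cis-format system, transfected HepG2 cells report endogenous transcription factor activity. Readout after 24 h exposure is reporter transcript abundance from RT-PCR and capillary electrophoresis, analysed for gain or loss of signal versus DMSO.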
SMILES,outcome,AC50
CC1=C(O)C(=O)C(C)O1 (stereo unspecified),inactive,
CCCCNS(=O)(=O)c1ccc(C)cc1,inactive,
O=C(Oc1ccccc1)c1ccccc1O,inactive,
O=C1c2ccccc2C(=O)c2cc(S(=O)(=O)O)ccc21,inactive,
O=C(O)c1cc(O)c2ccccc2c1O,inactive,
Cc1c(C(=O)c2c[nH]n(C)c2=O)ccc(S(C)(=O)=O)c1C1=NOCC1,inactive,
O=C1CCCCCCCCCCC1,inactive,
C=CCCCCCCCCOC(C)=O,inactive,
CCCCCCCCCCCCCc1ccccc1,inactive,
Cc1ccc(C)c(OCCCC(C)(C)C(=O)O)c1,inactive,
CC(C)(CO)C(O)C(=O)NCCCO (stereo unspecified),inactive,
CCCSSCCC,inactive,
Clc1cccnc1,inactive,
CC(C)c1ccc2ncccc2c1,inactive,
CC1(C)CCC[C@]2(C)[C@H]3CC(=O)O[C@]3(C)CC[C@@H]12,inactive,
N=C1C=CC(=C(c2ccc(N)cc2)c2ccc(N)cc2)C=C1,,26.5 µM (active)
CC(CC(C)C)=NO,inactive,
O=C(Cl)c1c(Cl)c(Cl)c(C(=O)Cl)c(Cl)c1Cl,inactive,
CC(C)(C)N,inactive,

SMILES,outcome,AC50
CCOC(=O)OC(=O)OCC,inactive,
CCCC1CCCC(=O)O1 (stereo unspecified),inactive,
COc1ccc(C(=O)c2ccccc2)c(O)c1,inactive,
C=CC(=O)OCC(C)OCC(C)OCC(C)OC(=O)C=C (stereo unspecified),,71.5 µM (active)
CCCCOCCOC(=O)COc1ccc(Cl)cc1Cl,inactive,
O=C(Oc1ccccc1)c1ccccc1C(=O)Oc1ccccc1,,51.4 µM (active)
CC1(C)C(=O)N(CO)C(=O)N1CO,inactive,
C=C[C@@]1(C)CC(=O)[C@]2(O)[C@@]3(C)[C@@H](O)CCC(C)(C)[C@@H]3[C@H](O)[C@H](OC(C)=O)[C@@]2(C)O1,inactive,
O=C(OCc1ccccc1)c1ccc(O)cc1,,124 µM (active)
CC(=O)OC(C)c1ccccc1 (stereo unspecified),inactive,
CCC(C)N (stereo unspecified),inactive,
CC1OC(=O)C(C)OC1=O (stereo unspecified),inactive,
CC(=O)OC/C=C(/C)CCC=C(C)C,inactive,
CCCCC1CCC(=O)O1 (stereo unspecified),inactive,
CC=C(C)C(C)=O,inactive,
CC(=O)CCC1=C(C)CCCC1(C)C,inactive,
Nc1cccc(N)n1,inactive,
Cc1noc(NS(=O)(=O)c2ccc(N)cc2)c1C,inactive,

# Experiment: ATG_TAL_CIS: Attagene CIS-FACTORIAL HepG2 Assay for human TAL Basal Promoter (AID 2282966);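 note: background control endpoint measuring basal TAL promoter reporter mRNA not a specific factor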
# Conditions: HepG2 Attagene cis-factorial TAL promoter reporter; actives raise or lower the signal
# In short: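 After 24 hours of chemical exposure, transfected HepG2 cells yielded RNA that was converted to 6-FAM-labelled, HpaI-digested reporter fragments for capillary electrophoresis. Values derive from bidirectional fitting against DMSO controls.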
SMILES,outcome,AC50
CC1=C(O)C(=O)C(C)O1 (stereo unspecified),inactive,
CCCCNS(=O)(=O)c1ccc(C)cc1,inactive,
O=C(Oc1ccccc1)c1ccccc1O,inactive,
O=C1c2ccccc2C(=O)c2cc(S(=O)(=O)O)ccc21,inactive,
O=C(O)c1cc(O)c2ccccc2c1O,,51.6 µM (active)
Cc1c(C(=O)c2c[nH]n(C)c2=O)ccc(S(C)(=O)=O)c1C1=NOCC1,inactive,
O=C1CCCCCCCCCCC1,inactive,
C=CCCCCCCCCOC(C)=O,inactive,
CCCCCCCCCCCCCc1ccccc1,inactive,
Cc1ccc(C)c(OCCCC(C)(C)C(=O)O)c1,inactive,
CC(C)(CO)C(O)C(=O)NCCCO (stereo unspecified),inactive,
CCCSSCCC,inactive,
Clc1cccnc1,inactive,
CC(C)c1ccc2ncccc2c1,inactive,
CC1(C)CCC[C@]2(C)[C@H]3CC(=O)O[C@]3(C)CC[C@@H]12,inactive,
N=C1C=CC(=C(c2ccc(N)cc2)c2ccc(N)cc2)C=C1,inactive,
CC(CC(C)C)=NO,inactive,
O=C(Cl)c1c(Cl)c(Cl)c(C(=O)Cl)c(Cl)c1Cl,inactive,
CC(C)(C)N,inactive,

SMILES,outcome,AC50
CCOC(=O)OC(=O)OCC,inactive,
CCCC1CCCC(=O)O1 (stereo unspecified),inactive,
COc1ccc(C(=O)c2ccccc2)c(O)c1,inactive,
C=CC(=O)OCC(C)OCC(C)OCC(C)OC(=O)C=C (stereo unspecified),inactive,
CCCCOCCOC(=O)COc1ccc(Cl)cc1Cl,inactive,
O=C(Oc1ccccc1)c1ccccc1C(=O)Oc1ccccc1,inactive,
CC1(C)C(=O)N(CO)C(=O)N1CO,inactive,
C=C[C@@]1(C)CC(=O)[C@]2(O)[C@@]3(C)[C@@H](O)CCC(C)(C)[C@@H]3[C@H](O)[C@H](OC(C)=O)[C@@]2(C)O1,inactive,
O=C(OCc1ccccc1)c1ccc(O)cc1,inactive,
CC(=O)OC(C)c1ccccc1 (stereo unspecified),inactive,
CCC(C)N (stereo unspecified),inactive,
CC1OC(=O)C(C)OC1=O (stereo unspecified),inactive,
CC(=O)OC/C=C(/C)CCC=C(C)C,inactive,
CCCCC1CCC(=O)O1 (stereo unspecified),inactive,
CC=C(C)C(C)=O,inactive,
CC(=O)CCC1=C(C)CCCC1(C)C,inactive,
Nc1cccc(N)n1,inactive,
Cc1noc(NS(=O)(=O)c2ccc(N)cc2)c1C,inactive,

# Experiment: ATG_TGFb_CIS: Attagene CIS-FACTORIAL HepG2 Assay for human Transforming Growth Factor (TGF) (AID 2282967)
# Conditions: HepG2 Attagene CIS TGFb reporter, mRNA transcription; actives raise or lower the signal
# In short: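 Readout: fluorescently labeled reporter cDNA fragments resolved by capillary electrophoresis after RT-PCR. Transfected HepG2 cells dosed for 24 h; endogenous TF activity at TGFB1-linked cis element; gain or loss fitted relative to DMSO.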
SMILES,outcome,AC50
CC1=C(O)C(=O)C(C)O1 (stereo unspecified),inactive,
CCCCNS(=O)(=O)c1ccc(C)cc1,inactive,
O=C(Oc1ccccc1)c1ccccc1O,inactive,
O=C1c2ccccc2C(=O)c2cc(S(=O)(=O)O)ccc21,inactive,
O=C(O)c1cc(O)c2ccccc2c1O,,33.4 µM (active)
Cc1c(C(=O)c2c[nH]n(C)c2=O)ccc(S(C)(=O)=O)c1C1=NOCC1,inactive,
O=C1CCCCCCCCCCC1,inactive,
C=CCCCCCCCCOC(C)=O,inactive,
CCCCCCCCCCCCCc1ccccc1,inactive,
Cc1ccc(C)c(OCCCC(C)(C)C(=O)O)c1,inactive,
CC(C)(CO)C(O)C(=O)NCCCO (stereo unspecified),inactive,
CCCSSCCC,inactive,
Clc1cccnc1,inactive,
CC(C)c1ccc2ncccc2c1,inactive,
CC1(C)CCC[C@]2(C)[C@H]3CC(=O)O[C@]3(C)CC[C@@H]12,inactive,
N=C1C=CC(=C(c2ccc(N)cc2)c2ccc(N)cc2)C=C1,inactive,
CC(CC(C)C)=NO,inactive,
O=C(Cl)c1c(Cl)c(Cl)c(C(=O)Cl)c(Cl)c1Cl,,0.74 µM (active)
CC(C)(C)N,inactive,

SMILES,outcome,AC50
CCOC(=O)OC(=O)OCC,inactive,
CCCC1CCCC(=O)O1 (stereo unspecified),inactive,
COc1ccc(C(=O)c2ccccc2)c(O)c1,,156 µM (active)
C=CC(=O)OCC(C)OCC(C)OCC(C)OC(=O)C=C (stereo unspecified),,143 µM (active)
CCCCOCCOC(=O)COc1ccc(Cl)cc1Cl,inactive,
O=C(Oc1ccccc1)c1ccccc1C(=O)Oc1ccccc1,inactive,
CC1(C)C(=O)N(CO)C(=O)N1CO,inactive,
C=C[C@@]1(C)CC(=O)[C@]2(O)[C@@]3(C)[C@@H](O)CCC(C)(C)[C@@H]3[C@H](O)[C@H](OC(C)=O)[C@@]2(C)O1,inactive,
O=C(OCc1ccccc1)c1ccc(O)cc1,inactive,
CC(=O)OC(C)c1ccccc1 (stereo unspecified),inactive,
CCC(C)N (stereo unspecified),inactive,
CC1OC(=O)C(C)OC1=O (stereo unspecified),inactive,
CC(=O)OC/C=C(/C)CCC=C(C)C,inactive,
CCCCC1CCC(=O)O1 (stereo unspecified),inactive,
CC=C(C)C(C)=O,inactive,
CC(=O)CCC1=C(C)CCCC1(C)C,inactive,
Nc1cccc(N)n1,inactive,
Cc1noc(NS(=O)(=O)c2ccc(N)cc2)c1C,inactive,

# — PubChem BioAssay (EPA / NIEHS)
